Source: PubChem BioAssay AID602292 (National Center for Advancing Translational Sciences (NCATS), 2012)
Out of some 1,300 compounds screened, about 380 (29%) were called active. Inconclusive results (about 37%) are left out. Calls come from the whole dose curve; as a rule, active = well fitted inhibition curve with a large enough effect; inconclusive = small, poorly fitted or top-dose-only effect; inactive = flat fitted curve, though single readings scatter. Some of the results follow. A call without a number means that no potency is given here.
Note: nearly all actives have a fitted effect of over 80% in size.
Potency is the fitted concentration of half-maximal effect.

The molecules below were run against Thyrotropin receptor (Homo sapiens) (UniProt P16473) (assay: qHTS for antagonists of the Thyroid Stimulation Hormone Receptor: Hit Validation in Primary Screen). Settings: TSHR-expressing cells, cAMP antagonist mode; series mostly up to 58 µM.
Thyrotropin receptor (Homo sapiens), sequence (P16473 whole entry, looked up): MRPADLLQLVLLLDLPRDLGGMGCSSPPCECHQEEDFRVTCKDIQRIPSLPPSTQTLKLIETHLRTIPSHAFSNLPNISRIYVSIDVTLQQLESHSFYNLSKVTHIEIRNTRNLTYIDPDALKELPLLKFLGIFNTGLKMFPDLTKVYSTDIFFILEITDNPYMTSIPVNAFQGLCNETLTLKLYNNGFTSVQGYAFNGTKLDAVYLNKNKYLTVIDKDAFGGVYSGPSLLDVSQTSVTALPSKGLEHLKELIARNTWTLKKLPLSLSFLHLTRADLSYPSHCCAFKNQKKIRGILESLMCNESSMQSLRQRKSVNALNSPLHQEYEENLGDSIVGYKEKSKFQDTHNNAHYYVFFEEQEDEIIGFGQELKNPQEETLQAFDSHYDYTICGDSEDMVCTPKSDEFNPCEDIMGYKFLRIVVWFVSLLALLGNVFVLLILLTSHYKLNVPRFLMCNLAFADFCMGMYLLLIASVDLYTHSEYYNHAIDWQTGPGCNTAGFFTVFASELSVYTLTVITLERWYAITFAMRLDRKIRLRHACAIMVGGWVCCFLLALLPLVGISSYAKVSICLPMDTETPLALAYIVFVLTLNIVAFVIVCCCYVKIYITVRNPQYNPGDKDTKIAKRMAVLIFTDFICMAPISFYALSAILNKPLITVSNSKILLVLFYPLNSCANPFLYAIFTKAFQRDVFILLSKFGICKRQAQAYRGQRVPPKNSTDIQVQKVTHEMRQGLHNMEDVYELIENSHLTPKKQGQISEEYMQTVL
From the text: The thyroid-stimulating hormone receptor (TSHR) is a member of the 7 trans-membrane-spanning receptor (7TMR) family of cell surface receptors. TSHR-mediated hyperthyroidism is important in thyroid pathology. The development of small molecule antagonists of TSHR may lead to therapeutic approaches for TSHR-mediated hyperthyroidism caused by constitutively activating mutations or stimulating auto-antibodies associated with Graves' disease. Graves' disease is the leading cause of hyperthyroidism and is caused by autoantibodies that stimulate TSHR (TsAbs) causing thyroid growth and unregulated overproduction of thyroid hormones and existing treatments have liabilities (agranulocytosis). In addition, TSHRs are known to be expressed in multiple extrathyroidal tissues including bone, brain, kidney, testis, fat and cells of the immune system but the role of the TSHR in these tissues is not clear. Therefore, TSHR antagonists/inverse agonists could be used as probes of extrathyroidal TSHR function. Finally, TSHR inverse agonists, which are a subclass of antagonists that inhibit agonist-independent (or basal or constitutive) TSHR signaling, could be used to inhibit TSH-independent signaling in patients with recurrent or metastatic thyroid cancer who are receiving thyroid hormone to suppress TSH.
In collaboration between scientist from the NCGC and the NIDDK, a miniaturized HTRF high-throughput screen was developed. It's a cell based assay, where an anti cAMP antibody contains a fluorescent cryptate tag (excitation 337 nm; emission 620 nm) and the acceptor is cAMP-d2 (excitation 620 nm; emission 665 nm). When antibody and cAMP-d2 interact and are excited by a 337 nm light, a FRET occurs resulting in emission at 665 nm. The assay is competition between cAMP-d2 and cAMP (from the cell lysate). The homogeneous protocol allows for one step dispense after stimulation that is automation friendly. This is a hit validation assay using the primary screen format.
NIH Chemical Genomics Center [NCGC]
NIH Molecular Libraries Probe Centers Network [MLPCN]
Assay Provider: Marvin Gershengorn, NIDDK
1. 3ul of 200 TSHR freshly harvested cells/well are dispensed into a 1536 TC-treated white solid bottom plate.
2. Through pintool addition, 23nl of compounds and control in 100% DMSO are added to the plate.
3. Then 1ul of EC80 TSH (4nM final) is added to the plate.
4. Assay is incubated at 37 deg C for 2 hours.
5. 2ul of cAMP antibody diluted 1:20 in lysis buffer is added.
6. Immediately following, 2ul of d2 diluted 1:20 in HBSS is added seperately.
7. The assay is incubated for 30 minutes at ambient room temperature.
8. The result is obtained by using a ViewLux read-out with HTRF settings.
`O=S(=O)(Nc1ccc2cn[nH]c2c1)c1cc(Br)ccc1Br` was tested, and the Potency was 21.3 µM (active).
For `C/C(=N\NC(=O)c1cccc(Cl)c1)C1C(=O)c2ccccc2C1=O`, the Potency was 12 µM (active).
In the case of `Cc1ccc(-c2cnc(C3CC3)o2)cc1S(=O)(=O)Nc1ccccc1`, the Potency is reported as 30.1 µM (active).
For `Cc1cccc(C)c1OCCCn1ccnc1`, the Potency was “inactive”.
With `O=C(c1ccc2c(=O)n(Cc3ccc4c(c3)OCO4)c(=S)[nH]c2c1)N1CCCCC1` the Potency was “inactive”.
For `COc1ccc(-c2nnc(NC(=O)c3ccc4c(c3)OCCO4)o2)cc1`, the Potency was “inactive”.
In the case of `C=CCC1(CC=C)CCCN1C(=O)c1cc(COc2ccc(C)nc2)on1`, the Potency is reported as 15.1 µM (active).
`COc1cc(/C=C(\C#N)c2nc3ccccc3s2)cc([N+](=O)[O-])c1O` was tested, and the Potency was 7.57 µM (active).
For `CC[C@@H](C(=O)[C@@H](C)[C@@H](O)[C@H](C)CCc1ccc(C)c(O)c1C(=O)O)[C@H]1O[C@](CC)([C@H]2CC[C@](O)(CC)[C@H](C)O2)C[C@@H]1C`, the Potency was 4.78 µM (active).
`C(=N\N1CCN(Cc2cccc3ccccc23)CC1)/c1cccnc1` was tested, and the Potency was “inactive”.
With `COc1ccc(/C=C/C(=O)Nc2nc(C)cc(C)n2)cc1OC` the Potency was “inactive”.
`Cn1c(CNC(=O)C(Cc2ccccc2)NC(=O)c2ccccc2)cc(=O)n(C)c1=O` (configuration not stated) was tested, and the Potency was “inactive”.
`Nc1ccccc1N=Cc1ccc(-c2cccc(Cl)c2)o1` was tested, and the Potency was 37.9 µM (active).
With `Cc1ccc(NC(=O)Cn2nnc(C(=O)NCCc3ccccc3)c2N)c(C)c1` the Potency was “inactive”.
For `Cc1nn(-c2ccc(N3CCOCC3)nn2)c(C)c1CCC(=O)NCc1ccccc1F`, the Potency was “inactive”.
In the case of `COCC(C)NC(=O)C1c2ccccc2Oc2ccccc21` (configuration not stated), the Potency is reported as “inactive”.
`COC(=O)CN(c1ccc(C)cc1)S(=O)(=O)c1ccc2c(c1)n(C)c(=O)c(=O)n2C` was tested, and the Potency was “inactive”.
In the case of `CCCCNc1c(-c2cccc(-c3ccc(OC)cc3)c2)nc2ccc(C)cn12`, the Potency is reported as 37.9 µM (active).
For `O=C(CSc1ccccn1)Nc1cccc2ccccc12`, the Potency was “inactive”.
With `O=S(=O)(Nc1cccc(-n2cnnn2)c1)c1ccccc1C(F)(F)F` the Potency was “inactive”.
With `CCN(c1ccccc1)S(=O)(=O)c1ccc(C(=O)N(CCCN(C)C)c2nc3cc4c(cc3s2)OCO4)cc1` the Potency was “inactive”.
For `CCOc1ccc2nc(NC(=O)c3ccc(OCC4CCCO4)cc3)sc2c1` (configuration not stated), the Potency was 30.1 µM (active).
For `O=C1NC(=O)/C(=C/c2ccccc2Oc2ccc(Cl)cc2)S1`, the Potency was “inactive”.
For `O=S(=O)(Nc1cccnc1)c1ccc(Br)c2ccccc12`, the Potency was 26.9 µM (active).
For `CCOc1ccccc1-n1c(=S)sc2c(=O)n(-c3ccc(F)cc3)c(SCC(=O)O)nc21`, the Potency was “inactive”.
For `Cc1nn(Cc2ccccc2)c(C)c1NC(=O)c1noc2c1CCc1ccccc1-2`, the Potency was 37.9 µM (active).
In the case of `N#Cc1c(Cl)nsc1NC(=O)c1ccccc1`, the Potency is reported as 7.57 µM (active).
For `N#CC1=C(N)NC(SCc2ccc(Br)cc2)=C(C#N)C12CCCCC2`, the Potency was 23.9 µM (active).
`CCN(CC)c1ccc(C(=O)OCC(=O)N2CCCC2)cc1` was tested, and the Potency was “inactive”.
In the case of `COc1cccc(O)c1CN1CCC(C(=O)Nc2ccc(Oc3cccnc3)cc2)CC1`, the Potency is reported as “inactive”.
In the case of `CC[n+]1ccc(/C=C/c2ccc(N(C)C)cc2)c2ccccc21`, the Potency is reported as 26.9 µM (active).
For `Cc1nnc(Sc2cc(NCCCO)c([N+](=O)[O-])c3nonc23)s1`, the Potency was 33.8 µM (active).
For `COc1ccc(CNC(=O)C2CCCN2C(=O)NCc2ccccc2)cc1` (configuration not stated), the Potency was “inactive”.
With `O=C(COc1ccc(-c2ccccc2)cc1)Nc1cccnc1` the Potency was 37.9 µM (active).
In the case of `CC(NC(=O)/C(C#N)=C/c1ccc([N+](=O)[O-])o1)c1ccccc1` (configuration not stated), the Potency is reported as 30.1 µM (active).
`Cc1ccccc1NC(=O)C1C2CCCCC21` (configuration not stated) was tested, and the Potency was “inactive”.
For `Cc1cc(NC(=O)c2cc(-c3ccco3)on2)nn1Cc1ccc(Cl)cc1`, the Potency was 30.1 µM (active).
For `CCN(c1cccc(C)c1)S(=O)(=O)c1cn(CC(=O)OC)c2ccc([N+](=O)[O-])cc12`, the Potency was “inactive”.
With `COc1ccc(-c2cc3c(=O)n(CC(=O)NCc4cccnc4)nc(C)n3n2)cc1` the Potency was “inactive”.
For `CCn1nnc2cc(C(=O)NCC(c3ccccc3OC)N(C)C)ccc21` (configuration not stated), the Potency was “inactive”.
For `CCN(c1ccc(OC)cc1)S(=O)(=O)c1cc(-c2cc(C)no2)ccc1C(C)C`, the Potency was “inactive”.
For `CC1CCN(Cc2c(C(=O)N/N=C/c3cc(Cl)ccc3O)nnn2-c2nonc2N)CC1`, the Potency was “inactive”.
`Cc1cc(C)n2nc(SCC(=O)Nc3ccccc3C)nc2n1` was tested, and the Potency was “inactive”.
In the case of `CC1=C(C(=O)OC(C)(C)C)C(c2ccc3ccccc3c2)NC(=O)N1C` (configuration not stated), the Potency is reported as “inactive”.
`COc1ccc(CCNc2ncnc3sc(C)cc23)cc1OC` was tested, and the Potency was 19 µM (active).
For `CCC1Sc2ccc(S(=O)(=O)CCC(=O)Nc3ccccc3Cl)cc2NC1=O` (configuration not stated), the Potency was “inactive”.
In the case of `COc1ccc(-c2csc3ncn(Cc4ccccc4)c(=O)c23)cc1`, the Potency is reported as “inactive”.
In the case of `O=C(NCCc1ccccc1)c1cc2ccccc2oc1=O`, the Potency is reported as “inactive”.
For `O=C(c1cccc(Cl)c1)N1CCN(Cc2ccc3c(c2)OCO3)CC1`, the Potency was “inactive”.
With `CCCCCC/C(C)=C1/SC(=S)NC1=O` the Potency was 30.1 µM (active).
For `COc1ccc(S(=O)(=O)NCCc2cn3nc(C)c(C)nc3n2)cc1F`, the Potency was “inactive”.
With `CCn1nc([N+](=O)[O-])c(C(C#N)c2nc3cc(C(F)(F)F)ccc3s2)c(Cl)c1=O` (configuration not stated) the Potency was 2.69 µM (active).
With `COc1cc(/C=C/C(=O)c2ccc(NS(=O)(=O)c3ccc(C)cc3)cc2)ccc1OC(F)F` the Potency was “inactive”.
In the case of `COc1ccc(-c2csc(NC(=O)c3ccccc3NS(=O)(=O)c3ccc(C)cc3)n2)cc1`, the Potency is reported as 3.38 µM (active).
In the case of `CCn1c(Cl)c(C=O)s/c1=N\S(=O)(=O)c1ccccc1`, the Potency is reported as 21.3 µM (active).
`CCc1ccc(NS(=O)(=O)c2cc3[nH]c(=O)c(=O)[nH]c3cc2C)cc1` was tested, and the Potency was “inactive”.
For `O=c1[nH]c(C2CCN(S(=O)(=O)c3cccc(Cl)c3)CC2)nc2c1nnn2Cc1ccccc1`, the Potency was “inactive”.
In the case of `COc1ccc(CCNC2=C(Cl)C(=O)N(CCc3ccc(OC)c(OC)c3)C2=O)cc1OC`, the Potency is reported as 21.3 µM (active).
For `C1=C(CCNc2ncnc3c2[nH]c2ccccc23)CCCC1`, the Potency was 23.9 µM (active).
For `CCN(C(=O)CN1C(=O)COc2ccc(S(=O)(=O)N3CCOCC3)cc21)c1ccc(OC)cc1`, the Potency was “inactive”.
In the case of `Cc1cccc(OC2CCN(Cc3nc(CC4CC4)no3)CC2)c1`, the Potency is reported as “inactive”.
`COc1cccc(CNC(=O)CN2C(=O)CSc3ccc(S(=O)(=O)N4CCOCC4)cc32)c1` was tested, and the Potency was “inactive”.
